# Inconclusive results are not listed. Entries that show only a call come without a potency. Activity calls are given as the source filed them. Unless noted, calls come from the whole dose curve; as a rule, active = well fitted curve in the direction sought with a large enough effect; inconclusive = small, poorly fitted or top-dose-only effect, or another doubt; inactive = no such curve, though single readings can be large; an effect the other way counts as inactive or inconclusive.
# How the values were obtained:
# [1] = Cell Viability - LYMP1-002 - Assay at 24 hr (AID 993); settings: LYMP1-002 lymphoblastoid cells viability; series mostly up to 92.2 µM
# In short: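 qHTS, LYMP1-002 lymphoblastoid, 24 h cpd, 37 C, CellTiter-Glo ATP luminescence; AC50 via Hill eq.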
# [2] = Cell Viability - LYMP1-002 - Assay at 40 hr (AID 994); settings: LYMP1-002 lymphoblastoid cell viability; series mostly up to 92.2 µM; note: nearly all actives have a fitted effect of over 60% in size
# In short: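 Viability in the human lymphoblastoid line was measured as intracellular ATP via CellTiter-Glo after 40 hr compound exposure. Tetraoctylammonium bromide served as positive control.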
# [3] = target: Alpha-galactosidase (Coffea arabica) (UniProt Q42656); test: Counterscreen for Glucocerebrosidase Inhibitors: qHTS Assay for Coffee Bean alpha-Galactosidase at pH 5.9 (AID 998); settings: coffee bean alpha-galactosidase enzyme assay; series mostly up to 76.9 µM
# Alpha-galactosidase (Coffea arabica), sequence (Q42656 whole entry, looked up): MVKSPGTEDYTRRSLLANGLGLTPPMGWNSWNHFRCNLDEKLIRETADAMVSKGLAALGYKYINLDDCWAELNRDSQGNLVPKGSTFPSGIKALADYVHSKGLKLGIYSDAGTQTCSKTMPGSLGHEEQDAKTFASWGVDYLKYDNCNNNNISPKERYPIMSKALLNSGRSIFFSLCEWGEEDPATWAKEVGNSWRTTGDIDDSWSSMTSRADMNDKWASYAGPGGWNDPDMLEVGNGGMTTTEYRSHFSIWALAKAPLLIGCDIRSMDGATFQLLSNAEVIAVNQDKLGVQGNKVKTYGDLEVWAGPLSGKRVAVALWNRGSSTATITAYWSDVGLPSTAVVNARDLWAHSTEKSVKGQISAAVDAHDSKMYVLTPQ
# In short: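 Green coffee bean enzyme (2 nM final) was incubated with compounds (0.7 nM–77 uM) and 4-methylumbelliferyl alpha-D-galactopyranoside (80 uM) in citrate buffer pH 5.9, 20 min at room temperature. High-pH stop; fluorescence 365/440 nm; AC50 from Hill fits.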
# [4] = qHTS Assay for Identification of Small Molecule Inducers of Hypoxia Response (AID 2120; active = well fitted curve in the direction sought with a large enough effect in the signal ratio, with a control signal flat, not every such curve was filed as active; the % refers to the signal ratio); settings: hypoxia response reporter cells, beta-lactamase ratio readout; series mostly up to 104 µM
# In short: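 Induction of beta-lactamase reporter activity was measured in CellSensor HRE-bla ME-180 cells after 17 h compound treatment at 37 degrees C, using CCF4 substrate and the 460nm/530nm emission ratio to derive AC50 values.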
SMILES,Potency [1],Potency [2],outcome [3],outcome [4]
CN(C)[C@@H]1C(=O)C(C(N)=O)=C(O)[C@@]2(O)C(=O)C3=C(O)c4c(O)cccc4[C@@](C)(O)[C@H]3[C@H](O)[C@@H]12,inactive,inactive,–,–
C[C@]12C[C@H](O)[C@H]3[C@@H](CCC4=CC(=O)CC[C@@]43C)[C@@H]1CC[C@@H]2C(=O)CO,–,–,inactive,–
O=C(O)C(Cl)Cl,inactive,inactive,–,inactive
CC(=O)Oc1ccccc1C(=O)O,–,–,inactive,–
Nc1ccc(Cl)cc1N,inactive,inactive,–,inactive
CCOCCOC(C)=O,inactive,inactive,–,inactive
COC(C)(C)CCCC(C)C/C=C/C(C)=C/C(=O)OC(C)C (stereo not drawn),inactive,inactive,–,inactive
Nc1ccc([N+](=O)[O-])cc1,inactive,inactive,–,inactive
O=C(O)COc1ccccc1,inactive,inactive,–,inactive
Nc1ccc(Sc2ccc(N)cc2)cc1,inactive,inactive,–,inactive
CCCCCCCCc1ccc(O)cc1,inactive,inactive,–,inactive

# From PubChem BioAssay (NCATS)
